Shown is part of a subset that was picked to be rich in hits.
Pf Dd2 growth: qHTS Primary assay for Inhibitors of Plasmodium falciparum Dd2 growth in vitro | P. falciparum Dd2 growth, SYBR Green, 72 h | Potency, µM (titrated, usually from 28.9 µM), hits mostly inhibitors | 120,000 tested, 4.3% active; active = well fitted inhibition curve with a large enough effect; note: nearly all actives have a fitted effect of over 65% in size
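Readout: SYBR Green fluorescence, 485 nm excitation, 535 nm emission, after ~16 h lysis at 37C. Before that, Dd2-infected red cells (2.5% hematocrit) grew 72 h with compound, 29 uM top final concentration.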
Each line names hits and unclear results; the compound was inactive in the other large screens.

CNC(=O)N1CCc2nc(N3CCN(C)CC3)sc2C1	none
Cc1noc(C)c1[S+](=O)([O-])N1CCn2c(nn(-c3ccc(Cl)cc3)c2=O)C1	none
CC(C)C1CN(C(=O)c2cccnc2N2CCOCC2)CCC(=O)N1CC1CC1 (configuration not stated)	none
Cc1ccc(-c2n[nH]c3c2C(c2cccc(O)c2)N(c2ccc(C(=O)O)cc2)C3=O)cc1 (configuration not stated)	none
O=C1C(N2CCN(S(=O)(=O)c3ccc(Cl)cc3)CC2)CCN1CCc1ccccc1 (configuration not stated)	none
O=C(CCC1CCCN(C(=O)c2ccc3c(c2)OCO3)C1)NCc1ccccc1Cl (configuration not stated)	none
CN(Cc1ccc(OC(F)(F)F)cc1)C1CCOc2ccccc21 (configuration not stated)	none
COc1cccc(CN2CCc3nc(Nc4ccc5c(c4)OCCO5)ncc3C2)c1	none
CCCCNC(=O)CN1C(=O)NC(c2ccc(OCC)cc2)C2=C1COC2=O (configuration not stated)	none
Cc1nc2c(c(-c3ccc(O)cc3)n1)CN(C(=O)c1ccc(C(F)(F)F)cc1)CC2	none
Cc1ccc(S(=O)(=O)Cc2ccc(C(=O)N3CCN(c4cccc(C)c4C)CC3)o2)cc1	none
O=C(N[C@@H]1CN(Cc2c(F)cccc2Cl)C[C@H]1CO)C1CC1	none
COc1c(Cl)cc(C(=O)Nc2cc(-c3nc4ccccc4[nH]3)ccc2C)cc1Cl	none
O=C(NC1CCCC1)c1ccc2c(=O)n(Cc3ccccc3)c(SCc3ccccc3)nc2c1	none
COc1ccc(NC(=O)COc2cccc(-c3nnc4n3CCCC4)c2)cc1OC	Pf Dd2 growth 7.9µM
COc1ccc(N2CCN(S(=O)(=O)c3cc(Br)cc4c3N(C(=O)C3CC3)CC4)CC2)cc1	none
Cc1cc(S(=O)(=O)N2CCC(N(C(=O)C3CC3)C3CCOCC3)CC2)ccc1Cl	none
NC(=O)c1cccc(CN2CCC3(Cc4ccccc4N(C(=O)C4CCCC4)C3)C2)c1 (configuration not stated)	none
CN(C)C[C@@H]1CN(S(C)(=O)=O)C[C@H]1NC(=O)NC1CCCCC1	none
CCOc1ccccc1CN1C[C@@H](CO)[C@H](NC(=O)C2CC2)C1	Pf Dd2 growth 7.94µM
Cc1ccc(C)c(NC(=O)c2cc3cn(C4CC4)cc3s2)c1	none
O=C(NCc1cccc(F)c1)[C@@H]1C[C@@H](c2ccc(F)cc2)N([S+](=O)([O-])c2ccccc2)C1	none
COc1cccc(C(=O)N2CCC(C(=O)N[C@@H]3CCOC[C@H]3OC)CC2)c1	none
Cc1ccccc1OCc1nc2ccccc2n1Cc1ccccc1Cl	none
Cc1cc(=O)n(CC(=O)NC(C)CCc2ccccc2)c(N2CCc3ccccc3C2)n1 (configuration not stated)	none
CCN(Cc1ccncc1)C(=O)c1cc(-c2cnc(C)nc2)nc2c(C)cccc12	none
CCn1c(C2CCCN(C(=O)C(C)C)C2)nn(C)c1=O (configuration not stated)	none
O=C(NCc1ccc(F)cc1)c1nc(-c2cccc(F)c2)c2cnccn12	Pf Dd2 growth 2.5µM
Cc1ccc(N2CCN(c3nc(C(=O)O)cs3)CC2)cc1	none
CCOc1ccc(CN(CCc2ccc3c(c2)OCO3)Cc2ccc(C)cc2)cc1	Pf Dd2 growth 10µM
Cc1cc(C(=O)N2CCN(c3ccccc3)CC2)c2c(C)nn(-c3cccc(F)c3)c2n1	none
O=C(CC[C@H]1NC(=O)c2ccccc2NC1=O)NCCn1cnc2ccccc2c1=O	none
COc1ccccc1CN1Cc2cc(NC(=O)Cc3ccc(F)cc3)ccc2OC(C)C1=O (configuration not stated)	none
COC[C@]1(O)CCN(C(=O)c2oc(COc3ccccc3)cc2C)CC1(C)C	none
Cc1cccc(C(=O)N2CCOc3ccc(CCC(N)=O)cc3C2)c1	none
Cn1c([C@H]2CCN(C(=O)COCC(=O)O)C2)nc2ccccc21	none
O=c1cccc2n1C[C@H]1C[C@@H]2CN(C[C@H]2CN3CC[C@H]2C[C@@H]3CNS(=O)(=O)c2ccccc2)C1	none
COc1cc(-c2ccnc3nc(C4CCCCC4)nn23)cc(OC)c1OC	none
CCOc1ccccc1C(=O)NC1CCCN(c2cc(-c3ccc(F)cc3)[nH]n2)C1 (configuration not stated)	none
COc1cc(C(=O)N2CCN(CCc3ccccn3)CC2)cc(OC)c1OC	Pf Dd2 growth 2.8µM
O=C([C@@H]1C[C@H](Oc2ccccc2)CN1S(=O)(=O)c1cccc(F)c1)N1CCOCC1	none
COc1cccc(NC(=O)NC[C@@H]2C=C(C)[C@H](CC(=O)N3CCOCC3)C[C@H]2C(C)C)c1	none
Cc1ccc(NC(=O)CSc2cn(CC(=O)N3CCCCCC3)c3ccccc23)cc1	none
CNC(=O)[C@@H]1C[C@H](Oc2ccccc2)CN1S(=O)(=O)c1cc(OC)ccc1OC	none
COC(=O)c1ccc(NC(=O)c2c(OC)cc(=O)n3c2CCCC3)cc1	none
CN(C)c1ccc(-c2nc3ccc(Cl)cn3c2Nc2ccc3c(c2)OCCO3)cc1	none
O=C(NC1CC1)[C@H]1CN2CC[C@H]1C[C@@H]2Cn1cc(-c2ccc(-c3ccccc3)cc2)nn1	none
Cc1ccn2c(Nc3ccc4c(c3)OCCO4)c(-c3ccc(Cl)s3)nc2c1	none
c1ccc(CN2Cc3[nH]cnc3C[C@H]2c2nc(-c3ccncc3)no2)cc1	Pf Dd2 growth 10µM
COc1ccc(NC(=O)c2nc(C(O)c3ccccc3)oc2C)cn1 (configuration not stated)	none
O=C(CN1CC2CC(C1)[C@H]1CCCC(=O)N1C2)N1CCN(Cc2ccc3c(c2)OCO3)CC1 (some centres not stated)	none
Cc1cccc(C(C(=O)N2CCC(CCn3ccnc3C)CC2)N(C)C)c1 (configuration not stated)	Pf Dd2 growth 7.9µM
Cc1ccc(/C=C/c2onc(C)c2S(=O)(=O)N2CCC(C(=O)N3CCN(c4ccccc4F)CC3)CC2)cc1	Pf Dd2 growth 6.3µM
Cc1ccccc1CN1C(=O)c2ccccc2Sc2ccc(C(=O)OCc3ccco3)cc21	Pf Dd2 growth 8.91µM
CCn1ccc(C(=O)NCCc2ncc(C)n2C2CC2)n1	none
COc1ccc(Cl)cc1C(=O)N1C[C@@H](CN2CCCCCC2)[C@@H](CO)C1	none
COc1ccc2[nH]c(C(=O)N3CCC4(CC3)CC(O)CCO4)cc2c1 (configuration not stated)	Pf Dd2 growth 11µM
CN(C)S(=O)(=O)c1ccc2c(c1)N(CC(=O)N1CCC(C(N)=O)CC1)CCS2	none
COc1ccc(N(C)C2CN(C(=O)OC(C)(C)C)C2)cc1	none
COc1cccc(NC(=O)c2sc3nc(C)c(C(=O)Nc4ccc(C)cc4C)c(-c4cccs4)c3c2N)c1	Pf Dd2 growth 1.3µM
OC[C@@H]1CNC[C@H]1C1CCN(Cc2ccc(OC(F)(F)F)cc2)CC1	none
Cn1ncc(CN2CCCC23CCN(c2ccc(C(F)(F)F)cn2)CC3)c1C1CC1	Pf Dd2 growth 11.2µM

Screening data as filed in PubChem.
